Assay results: PubChem BioAssay AID651871 (Sanford-Burnham Center for Chemical Genomics, 2012)
“And” between values parts separate entries of the source, which are not always exact repeats. Equal values may be shown once.

Test system: HL-1
Test: protection of cardiomyocytes from stress damage, SAR follow-up, cell-based, panel, H9c2 and HL-1, ATP luminescence, set 2 (AID 651871);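 note: cells exposed to stressor for 2 h before ATP readout; reference of the scale not given here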
Settings: H9c2/HL-1 cardiomyocytes, 2-deoxyglucose stress, with 2-deoxyglucose, run 5, at 79 µM (top of the series)

Compound	activity (protection/inhibition)
COc1ccc2c(c1OC)C(=O)N1c3ccccc3C(=O)N(Cc3cccc(Cl)c3Cl)C21 (stereo not drawn)	43.8% and -9.92%
CCOC(=O)c1cccc(NC(=O)CNC(=O)c2cc(-c3cc(OC)c(OC)c(OC)c3)nc3ccccc23)c1	51.1%
COc1ccc2nc(-c3cc(OC)c(OC)c(OC)c3)cc(C(=O)NCC(=O)Nc3ccc(C(C)=O)cc3)c2c1	55.8%
